Experimental data reported in PubChem BioAssay AID1159580 (chemical genetic matrix, 2015).
Hit rate of the full screen: of about 5,500 compounds, about 2,000 (36%) were called active. Inconclusive results (about 18%) are left out. No stated cut-off is given here; in the data, active means normalized growth mostly below about 0.91 (no sharp cut-off); inconclusive means no clear call, values can overlap the other calls; inactive means mostly above about 0.92. This is one part of the list.

Assay: chemical genetic growth profiling, strain panel (AID 1159580);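 further: tested at 20 µM; growth read once vehicle control cultures reached saturation at 30 °C; 1 = growth at the plate median or of vehicle wells; lower values mean less growth of the strain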
Conditions: growth OD

Measured: normalized growth

C[C@@H]1CC[C@H]2[C@@H](C)C(=O)O[C@@H]3O[C@@]4(C)CC[C@@H]1[C@]32OO4
inactive: S. cerevisiae deletion strains, locus YKL009W, strain mrt4, hits give low values 0.986 | S. cerevisiae deletion strains, locus YKR026C, strain gcn3, hits give low values 0.953 | S. cerevisiae deletion strains, locus YKR091W, strain srl3, hits give low values 0.949 | S. cerevisiae deletion strains, locus YLL041C, strain sdh2, hits give low values 0.946 | S. cerevisiae deletion strains, locus YLR102C, strain apc9, hits give low values 0.94 | S. cerevisiae deletion strains, locus YLR258W, strain gsy2, hits give low values 0.918 | S. cerevisiae deletion strains, locus YLR342W, strain FKS1 (second series), hits give low values 0.82 | S. cerevisiae deletion strains, locus YLR357W, strain rsc2, hits give low values 1.02 | S. cerevisiae deletion strains, locus YLR371W, strain rom2, hits give low values 0.929 | S. cerevisiae deletion strains, locus YLR384C, strain iki3, hits give low values 0.949 | S. cerevisiae deletion strains, locus YML124C, strain tub3, hits give low values 0.936 | S. cerevisiae deletion strains, locus YMR125W, strain sto1, hits give low values 0.925 | S. cerevisiae deletion strains, locus YMR307W, strain GAS1, hits give low values 0.651 | S. cerevisiae deletion strains, locus YNL248C, strain rpa49, hits give low values 0.902 | S. cerevisiae deletion strains, locus YNR049C, strain mso1, hits give low values 0.94 | S. cerevisiae deletion strains, locus YOL006C, strain TOP1, hits give low values 0.605 | S. cerevisiae deletion strains, locus YOL012C, strain htz1 0.461 | S. cerevisiae deletion strains, locus YOR061W, strain CKA2, hits give low values 0.92 | S. cerevisiae deletion strains, locus YOR080W, strain dia2, hits give low values 0.926 | S. cerevisiae deletion strains, locus YOR136W, strain idh2, hits give low values 0.93 | S. cerevisiae deletion strains, locus YOR316C, strain cot1, hits give low values 0.94 | S. cerevisiae deletion strains, locus YPL106C, strain sse1, hits give low values 0.894 | S. cerevisiae deletion strains, locus YPL240C, strain hsp82, hits give low values 0.949 | S. cerevisiae deletion strains, locus YPR163C, strain tif3, hits give low values 0.958
active: S. cerevisiae deletion strains, locus YKL068W, hits give low values 0.914 | S. cerevisiae deletion strains, locus YKL085W, strain MDH1 (second series), hits give low values 0.906 | S. cerevisiae deletion strains, locus YKL085W, strain MDH1, hits give low values 0.906 | S. cerevisiae deletion strains, locus YKL160W, strain elf1, hits give low values 0.874 | S. cerevisiae deletion strains, locus YKL190W, strain CNB1, hits give low values 0.856 | S. cerevisiae deletion strains, locus YKR001C, strain vps1, hits give low values 0.692 | S. cerevisiae deletion strains, locus YLL001W, strain dnm1, hits give low values 0.824 | S. cerevisiae deletion strains, locus YLL026W, hits give low values 0.876 | S. cerevisiae deletion strains, locus YLR027C, strain aat2, hits give low values 0.865 | S. cerevisiae deletion strains, locus YLR039C, strain RIC1, hits give low values 0.353 | S. cerevisiae deletion strains, locus YLR058C, strain SHM2, hits give low values 0.852 | S. cerevisiae deletion strains, locus YLR113W, strain HOG1, hits give low values 0.698 | S. cerevisiae deletion strains, locus YLR221C, strain rsa3, hits give low values 0.812 | S. cerevisiae deletion strains, locus YLR262C, strain YPT6 (second series), hits give low values 0.375 | S. cerevisiae deletion strains, locus YLR262C, strain YPT6, hits give low values 0.364 | S. cerevisiae deletion strains, locus YLR268W, strain sec22, hits give low values 0.822 | S. cerevisiae deletion strains, locus YLR320W, strain mms22, hits give low values 0.674 | S. cerevisiae deletion strains, locus YLR330W, strain CHS5, hits give low values 0.879 | S. cerevisiae deletion strains, locus YLR342W, strain FKS1, hits give low values 0.885 | S. cerevisiae deletion strains, locus YLR370C, strain arc18, hits give low values 0.897 | S. cerevisiae deletion strains, locus YLR418C, strain cdc73, hits give low values 0.614 | S. cerevisiae deletion strains, locus YML016C, strain PPZ1, hits give low values 0.915 | S. cerevisiae deletion strains, locus YML032C, strain rad52, hits give low values 0.798 | S. cerevisiae deletion strains, locus YML120C, strain ndi1, hits give low values 0.839 | S. cerevisiae deletion strains, locus YMR058W, strain fet3, hits give low values 0.742 | S. cerevisiae deletion strains, locus YMR078C, strain ctf18, hits give low values 0.882 | S. cerevisiae deletion strains, locus YMR129W, hits give low values 0.899 | S. cerevisiae deletion strains, locus YMR205C, strain PFK2, hits give low values 0.779 | S. cerevisiae deletion strains, locus YMR223W, strain ubp8, hits give low values 0.878 | S. cerevisiae deletion strains, locus YMR231W, strain pep5, hits give low values 0.928 | S. cerevisiae deletion strains, locus YMR263W, strain SAP30, hits give low values 0.81 | S. cerevisiae deletion strains, locus YNL067W, strain RPL9B, hits give low values 0.86 | S. cerevisiae deletion strains, locus YNL071W, strain lat1, hits give low values 0.705 | S. cerevisiae deletion strains, locus YNL128W, strain TEP1, hits give low values 0.757 | S. cerevisiae deletion strains, locus YNL153C, strain GIM3, hits give low values 0.811 | S. cerevisiae deletion strains, locus YNL183C, strain NPR1, hits give low values 0.748 | S. cerevisiae deletion strains, locus YNL209W, strain ssb2, hits give low values 0.867 | S. cerevisiae deletion strains, locus YNL233W, strain BNI4, hits give low values 0.81 | S. cerevisiae deletion strains, locus YNL250W, strain rad50, hits give low values 0.87 | S. cerevisiae deletion strains, locus YNL271C, strain bni1, hits give low values 0.883 | S. cerevisiae deletion strains, locus YNL298W, strain CLA4, hits give low values 0.861 | S. cerevisiae deletion strains, locus YNL307C, strain MCK1, hits give low values 0.754 | S. cerevisiae deletion strains, locus YNL322C, strain KRE1 (second series), hits give low values 0.904 | S. cerevisiae deletion strains, locus YNL322C, strain KRE1, hits give low values 0.857 | S. cerevisiae deletion strains, locus YNR052C, strain pop2, hits give low values 0.842 | S. cerevisiae deletion strains, locus YOL147C, strain pex11, hits give low values 0.869 | S. cerevisiae deletion strains, locus YOR001W, strain rrp6, hits give low values 0.855 | S. cerevisiae deletion strains, locus YOR069W, strain VPS5, hits give low values 0.911 | S. cerevisiae deletion strains, locus YOR070C, strain gyp1, hits give low values 0.814 | S. cerevisiae deletion strains, locus YOR083W, strain WHI5, hits give low values 0.822 | S. cerevisiae deletion strains, locus YOR106W, strain vam3, hits give low values 0.784 | S. cerevisiae deletion strains, locus YOR144C, strain elg1, hits give low values 0.927 | S. cerevisiae deletion strains, locus YOR184W, strain ser1, hits give low values 0.705 | S. cerevisiae deletion strains, locus YOR231W, strain MKK1, hits give low values 0.745 | S. cerevisiae deletion strains, locus YOR265W, strain rbl2, hits give low values 0.913 | S. cerevisiae deletion strains, locus YOR270C, strain vph1, hits give low values 0.633 | S. cerevisiae deletion strains, locus YOR290C, strain snf2, hits give low values 0.847 | S. cerevisiae deletion strains, locus YPL051W, strain arl3, hits give low values 0.818 | S. cerevisiae deletion strains, locus YPL078C, strain atp4, hits give low values 0.796 | S. cerevisiae deletion strains, locus YPL241C, strain CIN2, hits give low values 0.924 | S. cerevisiae deletion strains, locus YPL256C, strain CLN2, hits give low values 0.704 | S. cerevisiae deletion strains, locus YPR119W, strain clb2, hits give low values 0.927 | S. cerevisiae deletion strains, locus YPR141C, strain kar3, hits give low values 0.907 | S. cerevisiae deletion strains, locus YPR167C, strain met16, hits give low values 0.909 | S. cerevisiae deletion strains, strain wtn01, hits give low values 0.818 | S. cerevisiae strains, strain wild type, hits give low values 0.852
